Assay outcomes from PubChem BioAssay.
Only a sample is shown.
aSyn 5UTR act: Activators via SNCA 5'UTR binding, MLPCN. 300,000 tested, 7.1% active. AID 1814, 2009. alpha-synuclein 5'UTR reporter, activators screen. activity score, % (tested at 7.5 µM), hits read low; in the data active = activity score below about -60%
Each line names hits and unclear results; the compound was inactive in the other large screens.

O=C(Nc1nc2ccccc2s1)Nc1ccc([N+](=O)[O-])cc1Cl	aSyn 5UTR act -99.1
CCOC(=O)N1CCC(NC(=O)c2ccc3c(c2)sc2nc(-c4cccc(OC)c4)cn23)CC1	aSyn 5UTR act -213
COc1cccc(C(=O)NCc2ccc(-c3nc4ccccc4s3)cc2)c1	aSyn 5UTR act -109
Cc1nc(SCC(=O)c2ccc(Cl)s2)c2oc3ccccc3c2n1	aSyn 5UTR act -93.9
COc1ccc(N2CCN(S(=O)(=O)CCNC(=O)Cc3ccc([N+](=O)[O-])cc3)CC2)cc1	none
c1ccc(-c2cnnc(-c3ccccn3)n2)cc1	aSyn 5UTR act -133
Cc1ccc2nc(-c3cc(N)cc(N)c3)oc2c1	none
Cc1cc(C(=O)Nc2ccc3c(c2)OCO3)cs1	aSyn 5UTR act -233
Cc1ccc(S(=O)(=O)n2nc(-c3ccco3)nc2SCc2ccccc2)cc1	aSyn 5UTR act -73.6
COc1cc(C)c(C(=O)CC(=O)c2c(C)cc(OC)cc2C)c(C)c1	none
CCS(=O)(=O)N1CCC(c2nc(-c3ccc(C)cc3)no2)CC1	aSyn 5UTR act -77.7
CN(C)S(=O)(=O)c1cc(NC(=O)c2cc(=O)c3ccccc3o2)ccc1Cl	aSyn 5UTR act -66.4
CCc1ccc(NC(=O)c2ccccc2NC(=O)C2CCCO2)cc1 (stereo not given)	aSyn 5UTR act -244.4
Cc1ccc(OCC(=O)Nc2ccon2)c([N+](=O)[O-])c1	aSyn 5UTR act -91
CCOC(=O)c1cccc(NC(=O)/C=C/c2ccc3c(c2)OCO3)c1	none
COc1ccccc1-c1nnc(NC(=O)C2=COCCO2)o1	aSyn 5UTR act -74.6
S=C(NCc1ccco1)Nc1cc(-c2ccccc2)[nH]n1	aSyn 5UTR act -68
Cc1ccc(NC2=C(Cl)C(=O)N(C3CCCCC3)C2=O)cc1	aSyn 5UTR act -124
CCCCOC(=O)c1ccc(NC(=O)C2CCCO2)cc1 (stereo not given)	aSyn 5UTR act -75.0
CCOC(=O)c1ccc(NC(=S)N2CCC(O)CC2)cc1	aSyn 5UTR act -81.5
COc1ccc(C(=O)/C=C/Nc2ccccn2)c(OC)c1	aSyn 5UTR act -160
CCCOc1cccc(-c2nc3ccccc3c(=O)o2)c1	aSyn 5UTR act -95
C/C(=N\NC(=S)Nc1cccc(C)c1)c1ccco1	aSyn 5UTR act -189
O=C(COc1ccc(F)cc1)c1ccc2c(c1)CCCC2	aSyn 5UTR act -133
CC(/C=C1\SC(=Nc2cccnc2)NC1=O)=C\c1ccccc1	aSyn 5UTR act -113
Cc1nc(OCC(C)C)c2sc3nc4c(cc3c2n1)COC(C)(C)C4	aSyn 5UTR act -130.4
Fc1ccc2nc(Nc3nc4cc5c(cc4s3)OCO5)sc2c1	aSyn 5UTR act -232.3
CCC(C)OC(=O)c1[nH]c2c(c1C)C(=O)CC(c1ccc(N(C)C)cc1)C2 (stereo not given)	aSyn 5UTR act -91.9
CCOC(=O)C1(CCc2ccccc2)CCN(C(=O)Cc2nonc2C)CC1	aSyn 5UTR act -78
c1ccc(-c2nc(-c3ccncc3)no2)cc1	aSyn 5UTR act -141
O=[n+]1cc(-c2cc3ccccc3o2)n([O-])c2c1CCCC2	aSyn 5UTR act -91
COc1cc(/C=C/C(=O)c2cccc([N+](=O)[O-])c2)cc(OC)c1OC	aSyn 5UTR act -61.5
O=S(=O)(Nc1cccc(-c2ccc(N3CCCCCC3)nn2)c1)c1cccc(F)c1	aSyn 5UTR act -108
COCCNC(=S)N/N=C(\C)c1cc2ccccc2o1	aSyn 5UTR act -117.4
CS(=O)(=O)Nc1ccc(OCc2ccccc2)cc1	aSyn 5UTR act -168
COc1ccc(Cc2nc(-c3cccs3)no2)cc1	aSyn 5UTR act -115
COc1ccc2c(=O)c(C(=O)NCCc3ccccc3)c[nH]c2c1	aSyn 5UTR act -169
O=C(NC1CCCCC1)c1cc(-c2cccc(Cl)c2)on1	aSyn 5UTR act -235.5
O=[N+]([O-])c1cc(-c2cnc3ccccc3n2)ccc1Cl	aSyn 5UTR act -93
O=C(CSc1ccccc1)N1CCc2ccccc21	aSyn 5UTR act -113
O=C(Nc1cc2nn(-c3ccccc3)nc2cc1Cl)c1ccco1	aSyn 5UTR act -129
Cc1ccc(NCC(=O)c2ccc([N+](=O)[O-])cc2)cc1	aSyn 5UTR act -114.8
Cc1cccc(OCCCn2c(=O)sc3ccccc32)c1	aSyn 5UTR act -90.0
N=c1oc2cc(O)ccc2cc1C(=O)Nc1nc2ccccc2s1	aSyn 5UTR act -187.6
CC(C)C(=O)Nc1nc(-c2ccc3c(c2)CCN3C(=O)C2CC2)cs1	aSyn 5UTR act -101.5
COc1ccc(C(=O)CSc2nnn(-c3cccc(NC(C)=O)c3)n2)cc1	aSyn 5UTR act -119.4
O=C(NCCc1ccc(F)cc1)NC12CC3CC(CC(C3)C1)C2	aSyn 5UTR act -117
CC1(C)CC(=O)C(N=Nc2ccc(-c3ccccc3)cc2)=C(O)C1	aSyn 5UTR act -84
Cc1snc(SCC(=O)c2ccc(Cl)cc2)c1C#N	aSyn 5UTR act -140
COc1cccc(NC(=O)c2c(C)nn(-c3ccccc3)c2Cl)c1	aSyn 5UTR act -137
O=C(CC1CCCC1)Nc1ccc2c(c1)CCC2	aSyn 5UTR act -112
CCC(C)(C)n1nnnc1C(c1ccc2ncccc2c1)N1CCN(c2nc3ccccc3s2)CC1 (stereo not given)	none
Cc1ccc(C(=O)c2cnc3cc4c(cc3c2S(=O)(=O)c2ccccc2)OCCO4)cc1	aSyn 5UTR act -132.9
O=C(Cc1nc2ccccc2s1)c1ccc(O)cc1O	aSyn 5UTR act -147
CCOC(=O)c1[nH]c2c(c1-c1ccccc1)C(=O)CC(c1ccccc1)C2 (stereo not given)	aSyn 5UTR act -65.8
Cc1noc(C)c1COC(=O)c1ccc(-c2nc3ccccc3s2)s1	aSyn 5UTR act -205.6
COc1ccc(C2=NOC(C(=O)NCc3ccc(F)cc3)C2)cc1OC (stereo not given)	none
CCC(=O)Nc1nc2ccccc2n1Cc1ccccc1Cl	none
O=C(COC(=O)CC1CCCC1)Nc1cc2c(cc1Cl)C(=O)c1ccccc1C2=O	aSyn 5UTR act -169.3
O=C(c1ccco1)N1CCN(Cc2c(Cl)cccc2Cl)CC1	aSyn 5UTR act -85
COc1ccc(C(=O)O/N=C(\N)c2ccccc2)cc1OC	aSyn 5UTR act -180
CC(C)c1ccc(NC(=O)N2CCc3ccccc3C2)cc1	aSyn 5UTR act -261.1
Cc1cc(NC(=O)c2ccc([N+](=O)[O-])o2)ccc1NC(=O)c1ccco1	aSyn 5UTR act -110.4
C=CCNC(=O)c1sc(-c2ccccc2)nc1C	aSyn 5UTR act -67
O=C(Nc1ccc(-c2noc(-c3cccs3)n2)cc1)c1cccnc1	aSyn 5UTR act -94
Cc1ccc(C(=O)Nc2ccc(N3CCN(C)CC3)nc2)cc1	aSyn 5UTR act -63
COC(=O)c1ccc(NN=Nc2ccc(C)cc2)cc1	aSyn 5UTR act -173
COCCn1c(C)cc(C2=NNC(=Nc3ccccc3F)SC2)c1C	none
Cc1cc(C)nc(Nc2n[nH]c(-c3ccccc3C)n2)n1	aSyn 5UTR act -136.0
Brc1ccc(-c2nnc(-c3cccc(Br)c3)o2)cc1	aSyn 5UTR act -127
CCn1ncc(/C=N\NC(=O)c2csc3ccccc23)c1C	aSyn 5UTR act -66
COc1nccnc1NS(=O)(=O)c1ccc(NCc2cc(Br)ccc2O)cc1	aSyn 5UTR act -83
Cc1[nH]c2ccccc2c(=O)c1CN(C)Cc1ccccc1	aSyn 5UTR act -89.1
Cc1cc(NC(=O)c2ccc(NC(=O)C3CCCO3)cc2)ccc1Br (stereo not given)	aSyn 5UTR act -120.7
COc1ccc(-c2nc(-c3ccc(NC(=O)c4ccc(Br)o4)cc3)no2)cc1OC	aSyn 5UTR act -136
Cc1ccc2c(C)c(C(=O)N(C)C(C)c3ccon3)oc2c1C (stereo not given)	aSyn 5UTR act -149
O=Cc1c(NCc2ccco2)nc2ccccn2c1=O	aSyn 5UTR act -89.4
O=C(Cc1noc2ccccc12)Nc1ccc(Cl)cc1	aSyn 5UTR act -69
NNc1nc2c(-c3ccc(F)cc3)nnn2c2ccccc12	aSyn 5UTR act -141
CN(C)CCCN(C(=O)c1ccc(Br)s1)c1nc2cc3c(cc2s1)OCCO3	aSyn 5UTR act -68.9
CC(C)(C)c1ccc(/C=C(\c2nc3ccccc3[nH]2)S(=O)(=O)c2ccccc2)cc1	aSyn 5UTR act -78
